# Screens (PubChem BioAssay)
# Hits are enriched below; roughly 21% of the tested compounds scored in any of these assays.
# FBPA Giardia inh = blocks Giardia fructose-bisphosphate aldolase activity; purified Giardia FBPA; A8B2U2; actives 0.71% (n = 290,000); Potency, µM (series often up to 59.6 µM), for the others: at the top dose activity, negative = inhibition, most hits filed as inhibitors; further: potency means the concentration at half of the fitted maximal effect; on the % scale 0 is the no-effect control and ±100 the full control effect; nearly all actives have a fitted effect of over 55% in size
# Target sequence (A8B2U2 whole entry, looked up): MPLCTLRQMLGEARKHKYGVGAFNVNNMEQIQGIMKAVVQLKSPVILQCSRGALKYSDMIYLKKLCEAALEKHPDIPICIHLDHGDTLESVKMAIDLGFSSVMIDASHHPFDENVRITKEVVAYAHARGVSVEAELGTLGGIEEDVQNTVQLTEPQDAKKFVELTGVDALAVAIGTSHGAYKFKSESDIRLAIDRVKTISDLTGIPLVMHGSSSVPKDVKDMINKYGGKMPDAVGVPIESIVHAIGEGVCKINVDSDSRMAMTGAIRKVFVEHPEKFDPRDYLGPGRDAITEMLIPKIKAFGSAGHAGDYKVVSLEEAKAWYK
#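 Giardia FBPA (40 nM reagent) was preincubated 10 min at RT with compound (up to 57.5 uM final), then substrate plus GAPDH/TPI/NAD/arsenate coupling system with diaphorase/resazurin was added; resorufin fluorescence (525/598 nm) was read after 20 min.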
# NS1 function inh = blocks influenza NS1 protein function; AID 2326; actives 0.4% (n = 270,000); Potency, µM (titrated, usually from 46.1 µM), inactives show at the highest dose activity, positive = more growth; calls by dose curve; further: potency means the concentration at half of the fitted maximal effect; actives are rising curves; nearly all actives have a fitted effect of over 50% in size
#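 OD600 was taken as the measure of yeast growth restored by compound in an NS1-expressing S. cerevisiae strain. Cells had been washed out of glucose medium and diluted 1:100 into galactose -URA medium, pH 6.0.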
# Pf growth 96h = P. falciparum growth inhibition at 96 hours | actives 6.9% (n = 320,000) | Potency, µM (highest dose often 28.7 µM), inactives show at the highest dose activity change, negative = inhibition, actives largely listed as inhibitors | AID 504834 | P. falciparum luciferase reporter growth, 96 h; further: potency means the concentration at half of the fitted maximal effect; on the % scale 0 is the no-effect control and ±100 the full control effect
#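 Erythrocytes infected with luciferase-expressing P. falciparum were dispensed at 2% hematocrit and 0.05% parasitemia (final), then incubated with compounds 96 hours at 37 C in 5% CO2. Luminescence after detection reagent addition reported growth.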
# CHX counter = affects cycloheximide protein synthesis inhibition readout, counter-screen; cell reporter, cycloheximide protein synthesis inhibition counterscreen; max response, %; actives 12% (n = 300,000); AID 2314; in the data active means max response mostly above about 13%, no sharp cut-off; inactive means mostly below about 14%; further: read at 38.3 µM for the half of the compounds with a filed dose; 0% is about no effect
# Shiga toxin inh = inhibitors of Shiga toxin in Vero cells; actives 9.2% (n = 290,000); inhibition, % at 38.7 µM; Vero cells, Shiga toxin protein synthesis inhibition reporter; AID 2315; in the data active means inhibition mostly above about 28%, no sharp cut-off; inactive means mostly below about 43%; further: 0% is about no effect
# Pf growth 48h = P. falciparum growth inhibition at 48 hours (one generation); P. falciparum luciferase growth in erythrocytes, 48 h; Potency, µM (doses to about 28.7 µM), for inactives: at the highest dose activity change, negative = inhibition, hits mostly inhibitors; actives 5.9% (n = 310,000); further: potency means the concentration at half of the fitted maximal effect; on the % scale 0 is the no-effect control and ±100 the full control effect
#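 Growth was read as firefly luciferase luminescence after a 48 h, 37 C, 5% CO2 exposure of compounds to reporter-bearing P. falciparum cultures (0.1% parasitemia, 2% hematocrit final) in Albumax-supplemented RPMI 1640.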
# Starred values were filed as active, the others as inactive; i = inactive; ? = inconclusive; . = not tested or not shown; [ ] = dose if it differs, or a comment. Unless noted, the call rests on the fitted dose curve; in most records, active means well fitted curve in the direction sought with a large enough effect; inconclusive means small, poorly fitted or top-dose-only effect, or another doubt; inactive means no such curve, though single readings can be large; an effect the other way counts as inactive or inconclusive.
SMILES,FBPA Giardia inh,NS1 function inh,Pf growth 96h,CHX counter,Shiga toxin inh,Pf growth 48h
COc1ccc(C(=O)O/N=C(\N)c2ccccn2)cc1,5%,-30%,-20%,-11,-29,-91%
CC12CCC(C(=O)N3CCCCC3)(CC1=O)C2(C)C (centres undefined),3%,13%,-12%,1,-6,25%
COc1ccc(C2c3c(ncn(CCN4CCOCC4)c3=N)Oc3ccc4ccccc4c32)cc1OC (centres undefined),5%,7%,0.59µM*,-2,-25,4.1µM*
CC(=O)c1ccc(NC(=O)COC(=O)c2ccccc2Sc2ccccc2C#N)cc1,4%,-6%,48%,15*,2,32%
O=C(CCC(=O)c1cccs1)Nc1ncccc1O,.,.,28%,.,.,-2%
CC(C)=CCC/C(C)=C/CC/C(C)=C/CC/C(C)=C/C(=O)O,?,.,.,1,12,.
CCC(C(=O)N1CCOCC1)n1nc(C)c2c(C)n(-c3ccccc3)nc2c1=O (centres undefined),.,14%,42%,-9,-1,6%
Cc1cccc(C)c1Nc1nnc(SCC(=O)NCc2cccs2)s1,5%,-9%,?,-3,21,-4%
CCOc1ccc(NC(=O)COC(=O)c2ccc3c(c2)C(=O)N(CCc2ccccc2)C3=O)cc1,-4%,-5%,-3%,19*,66*,?
CC1(C)NC(=O)N(CCCCOc2ccc3ccccc3c2Cl)C1=O,-8%,-2%,?,54*,88*,.
COC(=O)c1ccc(COC(=O)CCC(=O)c2cccs2)cc1,1%,-4%,73%,62*,121*,30%
Oc1ccccc1N1CCN(c2ncnc3scc(-c4ccccc4)c23)CC1,0%,-4%,5.2µM*,-3,-5,5.9µM*
CC1(C)[C@@H]2CC[C@@]1(CS(=O)(=O)Nc1ccccc1)C(=O)C2,.,1%,.,.,.,.
CC(=O)c1ccc(NC(=O)COC(=O)c2ccc(F)cc2F)cc1,0%,-12%,3%,13*,32,20%
CCn1nccc1C(=O)Nc1cc(Cl)ccc1Cl,3%,-12%,-1%,-1,2,27%
Cc1[nH]n(-c2ccccc2)c(=O)c1C(=O)Nc1ccccc1,-10%,-10%,4%,16*,31,45%
CC1(c2ccc(Cl)cc2)NC(=S)N2C1NC(=S)N2c1ccccc1 (centres undefined),?,0%,?,2,-3,?
CN(C)C(=O)Nc1ccc(Oc2ccc(Cl)cc2)cc1,4%,.,.,20*,14,.
COc1ccccc1CN1CC[C@@]2(CCCN(C(=O)c3ccco3)C2)C1,-7%,.,.,.,.,.
CC12CCC(C[N+](C)(CCC[N+](C)(C)C)C1)C2(C)C (centres undefined),.,.,-6%,.,.,-14%
CC1(CCc2ccccc2)NC(=S)N(c2ccccc2)N1 (centres undefined),-28%,14%,?,40*,42*,12%
COC(=O)N/N=C/c1c[nH]c2ccccc12,3%,4%,44%,1,10,33%
Cc1cc2cc(CN(CC3CCCO3)C(=S)Nc3ccccc3)c(=O)[nH]c2cc1C (centres undefined),-1%,22%,9%,-2,-20,12µM*
CCn1cc(S(=O)(=O)c2ccc(OC)cc2)c(=O)c2cc(F)c(N3CCN(C)CC3)cc21,20%,6%,8.3µM*,-6,-10,4%
O=C(CCCO)c1ccc2c(c1)OCCO2,3%,4%,2%,-4,5,19%
SMILES,FBPA Giardia inh,NS1 function inh,Pf growth 96h,CHX counter,Shiga toxin inh,Pf growth 48h
COc1cccc(-c2nn(C)c3sc(C(=O)Nc4ccc5c(c4)OCCO5)cc23)c1,-5%,-9%,28%,61*,75*,?
COc1cccc(COc2ccc3ccc(=O)oc3c2)c1,-6%,-7%,163%,35*,65*,139%
O=C(O)Cn1cc(/C=C2\SC(=O)N(c3ccccc3)C2=O)c2ccccc21,2%,6%,18%,16*,32,0%
CCC(=O)Nc1ccc(Cl)c(-c2nc3ncccc3o2)c1,10%,-11%,-6%,-1,.,12%
CC1CCN(C(=O)Nc2ccc3nsnc3c2)CC1,.,-3%,131%,20*,107*,31%
CN(C(=O)c1cccc(C(F)(F)F)c1)C1CCCc2ccccc21 (centres undefined),3%,8%,-22%,12,-1,-10%
Cc1ccc(C(c2ccc(C)o2)c2cccc([N+](=O)[O-])c2O)o1,1%,-1%,4.7µM*,-2,-9,7.4µM*
Cc1ccc(C)c(NC(=O)c2cc3ccccc3o2)c1,-1%,-25%,?,51*,75*,134%
COc1ccc(S(=O)(=O)NCc2ccncc2)cc1NC(=O)c1ccccc1,.,.,?,.,.,-7%
Clc1ccc(-c2nc3ccccc3[nH]2)cn1,?,-34%,7%,23*,31,38%
CCOc1ccc(CC(=O)Nc2sc(Cc3ccccc3)cc2C(N)=O)cc1OCC,-3%,-5%,12µM*,5,-7,.
CCCn1nc(C(=O)NCC2COc3ccccc3O2)c2ccccc2c1=O (centres undefined),.,.,?,.,.,-21%
c1ccc2c(c1)CSc1ccccc1C2C1=NCCN1 (centres undefined),-7%,28%,-5%,-3,4,-5%
CCCC(=O)C1=C(O)C(C(=O)OC)C(C)(C)CC1=Nc1ccc(N)cc1 (centres undefined),9%,-1%,?,-1,16,?
Nc1ncc(Br)cc1S(=O)(=O)NCCC(=O)NCCc1ccc(Cl)cc1,.,-1%,?,-5,-12,?
COc1ccccc1NC(=O)C1CCN(c2ncnc3c2nc2n3CCCCC2)CC1,4%,1%,10µM*,15,22,?
CCCCCC1OC1C/C=C\C/C=C\C/C=C\CCCC(=O)O (centres undefined),0%,.,.,.,.,.
O=C(NCc1ccccc1)c1cccc(S(=O)(=O)N2CCCCC2)c1,4%,-10%,26%,-2,-5,11%
CC(C)(C)n1nc2c(c1NC(=O)Cc1cccs1)CSC2,3%,12%,21%,-7,3,.
CCc1nn2cc(-c3ccccc3)nc2s1,-3%,-40%,.,6,5,-12%
Cc1nn(-c2ccc([N+](=O)[O-])cc2)c2c1C(c1cccc(Br)c1)N1C(=N2)C(=O)Nc2ccccc21 (centres undefined),3%,21%,1µM*,-1,-4,1.3µM*
CCc1ccc(OCC(=O)NNC(=O)c2cnccn2)c(Br)c1,.,-48%,?,18*,39*,10µM*
Cc1ccc2c(c1)c1nc3ccccc3nc1n2CCN1CCOCC1,-21%,9%,.,11*,6,18%
COCC(=O)N1CCC2(CC1)CN(c1ccncc1)C2,0%,.,.,.,.,.
CSc1nnc(-c2cc3ccccc3cc2O)n1C,-11%,-12%,.,0,2,2.1µM*
